Shown are actives, neighbours in structure and some others; about 7.9% of the full set was active somewhere.
HCMV antiviral – human cytomegalovirus inhibition | activity change, negative = inhibition, % at 57.5 µM | HFF cells, HCMV-luciferase reporter, 72 h; active compounds read low | hit rate 4.5% among 410,000 | AID 1259415; in the data active = activity change below about -60%; inconclusive = no clear call, values can overlap the other calls; inactive = above about -39%
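Steps: HFFs plated, 16 h 37C; compounds added; HCMV-luciferase added to MOI 1 PFU/cell; 72 h 37C; OneGlo reagent, 5 min room temperature; luminescence read, normalized to controls.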
HCV inhibitor – blocks hepatitis C virus; Huh7.5.1 HCVcc-Cre infection, luciferase reporter, 44 h; Potency, µM (highest dose often 41.8 µM), without a hit: top-dose activity change, negative = inhibition, hits mostly inhibitors; hit rate 3.4% among 340,000; active = well fitted inhibition curve with a large enough effect; inconclusive = small, poorly fitted or top-dose-only effect, or another doubt; inactive = no such curve, though single readings can be large or run the other way; also: potency is read from the fitted curve at half-maximal effect
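Cells (1,000/well) were plated 4 h before compound, then infected with HCVcc-Cre virus (~0.5 moi). After 44 h further culture, infection was read as luciferase luminescence following a 15 min substrate incubation at room temperature.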
MARV entry inh – blocks Marburg virus binding to or entry into cells. Marburg virus pseudotyped entry inhibition, cell reporter. Potency, µM (top dose mostly 37.8 µM), without a hit: top-dose activity change, negative = inhibition, usual class: inhibitors. hit rate 1.8% among 300,000; calls by dose curve; tested in HEK293 cells; also: potency is read from the fitted curve at half-maximal effect
LASV entry inh – inhibitors of Lassa virus binding or cell entry. Lassa virus pseudotype entry inhibition, cell reporter. Potency, µM (titrated, usually from 37.9 µM), for the others: at the highest dose activity change, negative = inhibition, usual class: inhibitors. hit rate 1.2% among 300,000. AID 540256; calls by dose curve; tested in HEK293 cells; also: potency is read from the fitted curve at half-maximal effect; nearly all actives have a fitted effect of over 50% in size
FMDV inh – antivirals against foot and mouth disease virus | FMDV antiviral cell-based qHTS | Potency, µM (top dose mostly 57.9 µM), inactives show at the highest dose activity change, negative = inhibition, hits mostly inhibitors | hit rate 1.2% among 410,000 | AID 1159524; calls by dose curve; tested in HEK293T cells; also: read-out not given here; potency is read from the fitted curve at half-maximal effect; nearly all actives have a fitted effect of over 45% in size
* hit, by the source's call; [ ] = another dose, or the depositor's remark. % is scaled to controls: 0 for no effect and ±100 for the full control effect.

CSc1ccccc1C(=O)NCC1Cc2cc(F)cc(-c3cnccn3)c2O1 (configuration not stated) was read as FMDV inh -9%.
CCc1c(C)sc2c1CCN(Cc1cccc(F)c1)C2c1ccccc1 (configuration not stated) was read as HCMV antiviral -78*, LASV entry inh inconclusive and FMDV inh 0%.
`FC(F)(F)c1ccccc1-c1ccc2ncnc(N3CCOCC3)c2c1` gave FMDV inh -47%.
Screening Cc1ccccc1-c1noc(-c2ccc(N3CCN(C)CC3)c([N+](=O)[O-])c2)n1 returned HCMV antiviral -75*, MARV entry inh 22%[46.1 µM], LASV entry inh -2%[46.1 µM] and FMDV inh inconclusive.
COc1cccc(-c2nc(CS(=O)(=O)CC(=O)Nc3ccc(C)c(Cl)c3)c(C)o2)c1 was read as HCMV antiviral -1, MARV entry inh inconclusive, LASV entry inh 2%[46.1 µM] and FMDV inh -17%.
For O=C(c1ccc2c(c1)CCO2)N1CC2ON=C(c3c(F)cccc3Cl)C2C1 (configuration not stated) the results were HCMV antiviral 14.
Screening C[C@H]1Cc2c(-c3ccccc3)nc3c(c2CO1)CN(S(=O)(=O)c1ccc2c(c1)OCCN2C)CC3 returned MARV entry inh -12%[14.2 µM] and LASV entry inh inconclusive.
`CCCCN(CCCC)C(=O)c1cc2ccccc2c(=O)o1` gave HCMV antiviral -68*, HCV inhibitor -14%, MARV entry inh 1%, LASV entry inh 11% and FMDV inh 12%.
For O=C(Cc1nc2ccccc2[nH]1)c1cccc([N+](=O)[O-])c1 the results were HCMV antiviral -17, HCV inhibitor 11µM* and FMDV inh -20%.
`CC(C)[C@H]1COCCS(=O)(=O)N1Cc1ccccc1` gave HCMV antiviral 3, HCV inhibitor 23% and FMDV inh 0%.
Screening CC(C)OC(=O)CSc1nnc(CNc2cccc(Cl)c2)n1C returned HCMV antiviral 73, HCV inhibitor 13%, MARV entry inh 11%[46.1 µM], LASV entry inh -3% and FMDV inh -27%.
COc1ccc(S(=O)(=O)N2CCCC(C(=O)O)C2)cc1Cl (configuration not stated) was read as HCMV antiviral -28, HCV inhibitor -1%, MARV entry inh inconclusive, LASV entry inh -1% and FMDV inh -20%.
`O=C(Nc1ccc(Cl)cc1Cl)c1cccc(N2C(=O)C=CC2=O)c1` gave HCMV antiviral -73*, HCV inhibitor -8%, MARV entry inh 2% and FMDV inh -29%.
Screening Cc1cc(C)c(S(=O)(=O)N2CCCOC2CNC(=O)C(=O)NCCc2c[nH]c3ccccc23)c(C)c1 (configuration not stated) returned HCMV antiviral -82*, HCV inhibitor inconclusive, MARV entry inh inconclusive, LASV entry inh inconclusive and FMDV inh inconclusive.
`COc1ccc(OC)c(C2C=C(C34CC5CC(CC(C5)C3)C4)NC(=S)N2)c1` (configuration not stated) gave HCMV antiviral inconclusive, HCV inhibitor 2.5µM*, MARV entry inh 7.1µM*, LASV entry inh inconclusive and FMDV inh -1%.
`CCOC(=O)c1c(C)n(C)c2ccc(O)cc12` gave HCMV antiviral -2.
For O=C(N/N=C/c1ccc(-c2ccc(S(=O)(=O)Nc3ncccn3)cc2)o1)c1cc2ccccc2cc1O the results were HCMV antiviral -101*, HCV inhibitor -9%, MARV entry inh inconclusive, LASV entry inh -30% and FMDV inh 2%.
For CC(=O)Nc1ccc(C=C(C#N)c2ccc(C)cc2)cc1 the results were HCMV antiviral 14 and FMDV inh 76%.

Screens deposited in PubChem by National Center for Advancing Translational Sciences (NCATS).
